PPARg SRC-3 ag: PPARgamma agonists recruiting SRC-3 coactivator, primary screen, biochemical; Peroxisome proliferator-activated receptor gamma (Homo sapiens), P37231; biochemical PPARgamma/SRC-3 coactivator recruitment assay; activation, % at 8 µM; actives 0.26% (n = 200,000); AID 731, 2007; in the data active = activation above about 23%;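 also: 0% = DMSO and 100% = reference agonist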
Target sequence (P37231 whole entry, looked up): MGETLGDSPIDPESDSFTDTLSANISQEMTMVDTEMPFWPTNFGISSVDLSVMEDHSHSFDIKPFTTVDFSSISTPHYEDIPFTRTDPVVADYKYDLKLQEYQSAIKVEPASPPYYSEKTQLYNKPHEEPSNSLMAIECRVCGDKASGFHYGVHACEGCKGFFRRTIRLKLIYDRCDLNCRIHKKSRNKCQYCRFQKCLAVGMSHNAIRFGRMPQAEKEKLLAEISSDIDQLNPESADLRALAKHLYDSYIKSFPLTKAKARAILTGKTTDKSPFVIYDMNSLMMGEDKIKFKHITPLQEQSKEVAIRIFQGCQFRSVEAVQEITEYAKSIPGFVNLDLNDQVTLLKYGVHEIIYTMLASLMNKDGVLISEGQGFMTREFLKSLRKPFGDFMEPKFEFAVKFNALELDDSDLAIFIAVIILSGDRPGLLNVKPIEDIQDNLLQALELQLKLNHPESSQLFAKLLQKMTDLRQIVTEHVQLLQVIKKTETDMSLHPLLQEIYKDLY
PPARg SRC2 recr: agonists of PPARg-SRC-2 recruitment, primary screen, biochemical, HTS; Peroxisome proliferator-activated receptor gamma (Homo sapiens), P37231; PPARgamma LBD-SRC-2 recruitment; activation, % at 8 µM; actives 0.34% (n = 200,000); AID 1032, 2008; in the data active = activation above about 22%;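 also: 0% = vehicle and 100% = reference agonist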
PPARg SRC1 recr: PPARgamma agonists recruiting SRC-1 coactivator, primary screen, biochemical; Peroxisome proliferator-activated receptor gamma (Homo sapiens), P37231; PPARgamma-SRC-1 coactivator recruitment biochemical assay; activation, % at 8 µM; actives 0.41% (n = 200,000); AID 631, 2007; in the data active = activation above about 19%;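 also: 0% = DMSO and 100% = reference agonist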
TR-FRET SRC-2 ct: TR-FRET signal artefacts, primary screen, artefact control for PPARgamma SRC-2 agonist project, biochemical | actives 0.4% (n = 200,000) | TR-FRET ratio at 8 µM | TR-FRET artefact counter-screen; active compounds read high
SRC3 TRFRET art: TR-FRET detection interference compounds, artefact control for PPARgamma SRC-3 recruitment agonists, biochemical, TR-FRET ratio. AID 1048, 2008. actives 0.39% (n = 99,000). TR-FRET ratio at 8 µM. TR-FRET artefact counter-screen, PPARgamma/SRC-3 format; active compounds read high
SRC1 TRFRET art: TR-FRET detection interference compounds, primary screen, artefact control for PPARgamma SRC-1 recruitment agonists, biochemical, TR-FRET emission ratio. TR-FRET detection artefact counter-screen; active compounds read high. TR-FRET ratio at 8 µM. actives 0.34% (n = 99,000). AID 1051, 2008; in the data active = TR-FRET ratio above about 2300
An asterisk follows results filed as active; / = not tested or not shown. In the library only some 0.9% were active in any assay of this set; here they are far more common. Rule as the data show it, unless noted: active = TR-FRET ratio above about 2000; inactive = the rest.

SMILES | PPARg SRC-3 ag | PPARg SRC2 recr | PPARg SRC1 recr | TR-FRET SRC-2 ct | SRC3 TRFRET art | SRC1 TRFRET art
CCc1cccc(C)c1NC(=S)NCc1ccc2c(c1)cc(C)n2C | 5.8 | 4.9 | -0.3 | 1854 | 2094* | 2006
Cc1cc(/C=C2/C(=O)N(C)C(=S)N2C)c(C)n1C1CC1 | -1.4 | 21.9* | 3.2 | 1763 | 1564 | 1884
Nc1nc(-c2ccc(Cl)cc2)nnc1-c1ccc(Br)cc1 | 10.7 | -2.2 | 0.8 | 1760 | 3281* | 1858
CCOc1ccc(S(=O)(=O)c2c(C(=O)c3ccccc3)cnc3cc4c(cc23)OCCO4)cc1 | -5.7 | -3.9 | 6.6 | 1938 | 2180* | 2111
Cc1ccc2c(c1)sc(=NC(=O)c1cccs1)n2C | 6.0 | -1.4 | 7.0 | 1499 | 3246* | 2965*
COc1ccc(CNC(=O)CSc2n[nH]c(C)c2[N+](=O)[O-])cc1 | 2.3 | 2.8 | -4.2 | 1537 | 1512 | 1751
COc1ccc(C2=NN(C(=S)Nc3ccccc3)C(c3ccccc3)C2)cc1 (stereo not drawn) | 5.4 | 2.0 | 5.1 | 1723 | 1746 | 1987
O=C(C1=C[C@@H](c2ccc(C(F)(F)F)cc2)C[C@@H](OCc2ccc(CO)cc2)O1)N1CCOCC1 | 0.8 | 23.9* | 7.4 | 1870 | 1614 | 1750
N#Cc1cnn(-c2nc(SCc3ccccc3)nc3sc4c(c23)CCCC4)c1N | 6.7 | 5.3 | 8.6 | 2441* | / | /
CCOC(=O)c1c(NC(=O)C2=C(C)NC(=S)NC2c2ccc(C)cc2)sc(C)c1C (stereo not drawn) | 2.4 | 2.9 | 16.3 | 1494 | 1630 | 2914*
CC(C)CCSc1nc(N)c(C#N)cc1C#N | -1.5 | 16.1 | 10.6 | 2957* | / | /
Cc1cc(C)n(CC(C)NCc2cn[nH]c2-c2ccc(C)c(C)c2)n1 (stereo not drawn) | -3.7 | -3.8 | -2.1 | 1259 | 1510 | 1774
Cc1cc(N2CCC(C(=O)NC3CCCCC3)CC2)nc(-c2ccccc2)n1 | 9.8 | 3.8 | 5.9 | 1528 | 2155* | 1560
O=C(c1cc2sccc2n1Cc1ccccc1)N1CCc2ccccc21 | 6.4 | 2.7 | 6.1 | 2447* | / | /
CC(C)OCCCNC(=O)c1ccc2c(c1)ncn2C1CCCC1 | 0.2 | 5.4 | -2.8 | 1616 | 1561 | 1809
COc1ccc(/C=C2/C(=O)N(c3nc4ccccc4s3)N=C2CSc2ccc(Cl)cc2)cc1 | 5.4 | -0.3 | 5.0 | 1737 | 2197* | 2577*
O=C(O)c1cc(-c2ccco2)nc2ccc(Br)cc12 | 15.5 | 21.6 | 18.1 | 2007* | 2104* | 2318*
Cc1ccc2c(CC(=O)N3CCN(c4ccccc4)CC3)coc2c1 | 2.1 | -0.9 | -2.5 | 1480 | 1503 | 1682
COc1ccc(-n2nc(C(C)=O)c(=O)[nH]c2=O)cc1 | -1.9 | -1.6 | 12.1 | 1461 | 1443 | 1770
COc1ccc(-n2nc(C(=O)NCC(=O)Nc3ccccn3)c3ccccc3c2=O)cc1Cl | 0.9 | 3.7 | 23.4* | 1766 | / | /
Cc1ccc(-c2nnc(NC3CCCCC3)c3ccccc23)cc1S(=O)(=O)N1CCN(C)CC1 | -1.0 | 4.7 | 2.3 | 1505 | / | /
O=C(COc1ccc(Br)cc1)N/N=C1/SCC(=O)N1Cc1ccccc1 | -2.9 | 4.8 | -1.3 | 1436 | 1446 | 1836
COc1ccc(OC)c(NC(=O)CSc2nnc(N)s2)c1 | 6.5 | 22.8* | 8.3 | 1802 | / | /
Cc1cc(SCC(=O)c2cc3ccccc3o2)nc2ccccc12 | 1.9 | 4.3 | 2.7 | 2575* | / | /
O=C(CSc1ccc(-c2ccco2)nn1)NCc1ccccc1Cl | 5.9 | 6.4 | 2.8 | 1506 | 1557 | 2338*
SMILES | PPARg SRC-3 ag | PPARg SRC2 recr | PPARg SRC1 recr | TR-FRET SRC-2 ct | SRC3 TRFRET art | SRC1 TRFRET art
COc1ccc(C)cc1-n1nnnc1SCC(=O)c1ccc2c(c1)OCCO2 | -0.7 | 6.0 | -9.1 | 3766* | / | /
C#CCn1c(=NC(=O)c2ccc(Cl)s2)sc2cccc(OC)c21 | 29.7* | 5.7 | 9.5 | 1639 | / | /
Cc1cc(C(=O)N/N=C/c2ccc(O)c([N+](=O)[O-])c2)n[nH]1 | 8.5 | 9.1 | 4.0 | 1578 | 1716 | 2220
O=C(Nc1cccnc1)c1cc(-c2ccc(F)cc2)on1 | 1.3 | -4.9 | -5.7 | 1430 | 1821 | 1836
Cc1ccc(S(=O)(=O)N2CCN(C(C)CC(=O)O)CC2)cc1 (stereo not drawn) | -2.1 | 1.7 | 9.3 | 1679 | 1448 | 1832
CCOC(=O)c1sc(=NC(=O)CCSc2ccccc2)n(C)c1C | 5.7 | -3.8 | 5.7 | 1413 | 2393* | 2065
Cn1c(SCC(=O)Nc2cccc(Br)c2)nnc1-c1cc2ccccc2o1 | 3.9 | -6.5 | 31.2* | 1713 | / | /
CCCn1c(C)cs/c1=N\C(=S)Nc1ccccc1 | 5.6 | 3.0 | 13.5 | 1455 | 2212* | 1865
C=CCn1c(=O)c2ccccc2n2c(SCC(=O)c3ccccc3)nnc12 | 27.3* | 1.1 | 8.3 | 1556 | / | /
Cc1ccc2nc(-c3ccc(NC(=S)NCCC(C)C)cc3)sc2c1 | 21.4 | 41.3* | 14.2 | 1682 | / | /
CCc1nc(SCc2ccc(F)cc2)[nH]c(=O)c1C#N | -0.1 | 56.6* | -2.0 | 2794* | / | /
Cc1[nH]c2ccccc2c1/C=N/Nc1nncn1N | 5.9 | 9.4 | 3.8 | 1675 | 1704 | 1975
CC(C)CCN1CCN(C2CSCCSC2)CC1CCO (stereo not drawn) | 0.8 | 2.9 | -7.0 | 1629 | 1613 | 1863
Cc1ccc(Cl)cc1NC(=O)COC(=O)c1ccc(N2CCCC2)c([N+](=O)[O-])c1 | 4.5 | 0.8 | 5.9 | 1519 | 1519 | 1769
CC1(C(=O)NCC2CCCO2)Oc2cccnc2NC1=O (stereo not drawn) | -4.0 | 2.9 | -0.4 | 1475 | 1647 | 1661
COC(=O)CN(n1cnnc1)S(=O)(=O)c1ccc(C)cc1 | -5.3 | 4.5 | -0.1 | 1568 | / | /
CC(=O)Nc1ccc(S(=O)(=O)Nc2nc3ccccc3nc2Sc2nncn2C)cc1 | -0.5 | 7.3 | 0.1 | 2233* | / | /
